# According to PMC5540273 (PLoS ONE, 2017):
# Key:
# Details in all cases: concentration: 1 μM, replicates: in singlicate; n = 1
# PIK3C2G = system: PIK3C2G
# PIK3CA = system: PIK3CA
# PIK3CB = system: PIK3CB
# PIK3CD = system: PIK3CD
# PIK3CG = system: PIK3CG
# PIK4CB = system: T1, PIK4CB
# T1 construct: gene PI4KB
# PIKFYVE = system: PIKFYVE
# PIM1 = system: PIM1
# PIM2 = system: PIM2
# PIM3 = system: PIM3
# 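Also: KINOMEscan kinase panel screen.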
compound,measurement,setting,value
Cc1ccc(Nc2ccnc(Nc3ccc(C)c(F)c3)n2)cc1O.Cl [GW582868],%Inh,PIK3C2G,0%
same,%Inh,PIK3CA,0%
same,%Inh,PIK3CB,0%
same,%Inh,PIK3CD,11%
same,%Inh,PIK3CG,0%
same,%Inh,PIK4CB,8%
same,%Inh,PIKFYVE,24%
same,%Inh,PIM1,52%
same,%Inh,PIM2,0%
same,%Inh,PIM3,0%
COc1cc(Nc2nccc(N3CCC(NC(=O)Nc4ccc5c(c4)OCO5)C3)n2)cc(OC)c1OC (stereo not shown) [GSK1379766],%Inh,PIK3C2G,0%
same,%Inh,PIK3CA,3%
same,%Inh,PIK3CB,0%
same,%Inh,PIK3CD,50%
same,%Inh,PIK3CG,13%
same,%Inh,PIK4CB,80%
same,%Inh,PIKFYVE,10%
same,%Inh,PIM1,0%
same,%Inh,PIM2,0%
same,%Inh,PIM3,0%
Cc1cccc(Nc2nc(NCCN)ncc2C(N)=O)c1 [GSK1292139],%Inh,PIK3C2G,0%
same,%Inh,PIK3CA,0%
same,%Inh,PIK3CB,0%
same,%Inh,PIK3CD,2%
same,%Inh,PIK3CG,2%
same,%Inh,PIK4CB,22%
same,%Inh,PIKFYVE,0%
same,%Inh,PIM1,28%
same,%Inh,PIM2,35%
same,%Inh,PIM3,58%
Cc1ccccc1CC(=O)N1CCc2cc(-c3cn(C)c4ncnc(N)c34)ccc21 [GSK2603346],%Inh,PIK3C2G,0%
same,%Inh,PIK3CA,0%
same,%Inh,PIK3CB,0%
same,%Inh,PIK3CD,25%
same,%Inh,PIK3CG,0%
same,%Inh,PIK4CB,0%
same,%Inh,PIKFYVE,0%
same,%Inh,PIM1,0%
same,%Inh,PIM2,0%
same,%Inh,PIM3,0%
CN(C)c1ncnc2nc[nH]c12 [SKF-31736],%Inh,PIK3C2G,0%
same,%Inh,PIK3CA,13%
same,%Inh,PIK3CB,0%
same,%Inh,PIK3CD,0%
same,%Inh,PIK3CG,8%
same,%Inh,PIK4CB,1%
same,%Inh,PIKFYVE,21%
same,%Inh,PIM1,5%
same,%Inh,PIM2,0%
same,%Inh,PIM3,8%
CS(=O)(=O)c1cccc(CNc2nc(Nc3ccc4c(c3)CCC(=O)N4)ncc2C(F)(F)F)c1,%Inh,PIK3C2G,9%
same,%Inh,PIK3CA,0%
same,%Inh,PIK3CB,3%
same,%Inh,PIK3CD,0%
same,%Inh,PIK3CG,0%
same,%Inh,PIK4CB,0%
same,%Inh,PIKFYVE,28%
same,%Inh,PIM1,10%
same,%Inh,PIM2,0%
same,%Inh,PIM3,32%
COc1cccc(NC(=O)NCCNc2ccnc(Nc3ccc(F)cc3)n2)c1 [GSK1379879],%Inh,PIK3C2G,10%
same,%Inh,PIK3CA,0%
same,%Inh,PIK3CB,0%
same,%Inh,PIK3CD,0%
same,%Inh,PIK3CG,0%
same,%Inh,PIK4CB,0%
same,%Inh,PIKFYVE,8%
same,%Inh,PIM1,13%
same,%Inh,PIM2,0%
same,%Inh,PIM3,0%
COc1ccc(C2=C(Nc3cccc(O)c3)C(=O)NC2=O)cc1 [SB-390766],%Inh,PIK3C2G,0%
same,%Inh,PIK3CA,0%
same,%Inh,PIK3CB,0%
same,%Inh,PIK3CD,2%
same,%Inh,PIK3CG,0%
same,%Inh,PIK4CB,9%
same,%Inh,PIKFYVE,0%
same,%Inh,PIM1,9%
same,%Inh,PIM2,0%
same,%Inh,PIM3,0%
CSc1ccc(NC2=C(c3ccc(Cl)cc3)C(=O)NC2=O)cc1 [SB-317658],%Inh,PIK3C2G,15%
same,%Inh,PIK3CA,0%
same,%Inh,PIK3CB,24%
same,%Inh,PIK3CD,54%
same,%Inh,PIK3CG,0%
same,%Inh,PIK4CB,27%
same,%Inh,PIKFYVE,0%
same,%Inh,PIM1,1%
same,%Inh,PIM2,0%
same,%Inh,PIM3,12%
CCNC(=O)/C=C/c1n[nH]c2cc(Sc3ccccc3C(=O)NC)ccc12,%Inh,PIK3C2G,1%
same,%Inh,PIK3CA,13%
same,%Inh,PIK3CB,21%
same,%Inh,PIK3CD,0%
same,%Inh,PIK3CG,36%
same,%Inh,PIK4CB,0%
same,%Inh,PIKFYVE,1%
same,%Inh,PIM1,35%
same,%Inh,PIM2,5%
same,%Inh,PIM3,0%
Cl.O=C(Nc1ccc(Oc2ccc3[nH]c(NC(=O)c4ccco4)nc3c2)cc1)Nc1cc(C(F)(F)F)ccc1F [GW683134],%Inh,PIK3C2G,0%
same,%Inh,PIK3CA,100%
same,%Inh,PIK3CB,0%
same,%Inh,PIK3CD,8%
same,%Inh,PIK3CG,99.9%
same,%Inh,PIK4CB,18%
same,%Inh,PIKFYVE,0%
same,%Inh,PIM1,0%
same,%Inh,PIM2,0%
same,%Inh,PIM3,0%
CN(c1ccc(NC(=O)N2CCN(CCCN3CCOCC3)CC2)cc1)c1ccnc(Nc2ccc(CS(C)(=O)=O)cc2)n1.Cl [GW830899],%Inh,PIK3C2G,0%
same,%Inh,PIK3CA,0%
same,%Inh,PIK3CB,0%
same,%Inh,PIK3CD,0%
same,%Inh,PIK3CG,0%
same,%Inh,PIK4CB,100%
same,%Inh,PIKFYVE,0%
same,%Inh,PIM1,16%
same,%Inh,PIM2,0%
same,%Inh,PIM3,0%
O=C(Nc1c(F)cccc1F)c1cc(C(=O)c2ccccc2F)c[nH]1 [GSK1326180],%Inh,PIK3C2G,0%
same,%Inh,PIK3CA,0%
same,%Inh,PIK3CB,0%
same,%Inh,PIK3CD,0%
same,%Inh,PIK3CG,0%
same,%Inh,PIK4CB,0%
same,%Inh,PIKFYVE,0%
same,%Inh,PIM1,0%
same,%Inh,PIM2,0%
same,%Inh,PIM3,0%
O=C(O)C(F)(F)F.O=c1[nH]ccc2nc(N[C@@H]3CCNC3)nc(Nc3ccc4c(c3)S(=O)(=O)CC4)c12 [GSK2181306],%Inh,PIK3C2G,23%
same,%Inh,PIK3CA,9%
same,%Inh,PIK3CB,100%
same,%Inh,PIK3CD,34%
same,%Inh,PIK3CG,86%
same,%Inh,PIK4CB,0%
same,%Inh,PIKFYVE,0%
same,%Inh,PIM1,89%
same,%Inh,PIM2,96.6%
same,%Inh,PIM3,99%
COc1cccc(-c2nc(-c3ccccc3)[nH]c2-c2ccncc2)c1 [SB-610250],%Inh,PIK3C2G,0%
same,%Inh,PIK3CA,0%
same,%Inh,PIK3CB,0%
same,%Inh,PIK3CD,0%
same,%Inh,PIK3CG,0%
same,%Inh,PIK4CB,13%
same,%Inh,PIKFYVE,63%
same,%Inh,PIM1,1%
same,%Inh,PIM2,0%
same,%Inh,PIM3,0%
Cc1ccc(-c2ccc3occ(-c4ccc(S(C)=O)cc4)c3c2)nn1 (stereo not shown),%Inh,PIK3C2G,18%
same,%Inh,PIK3CA,0%
same,%Inh,PIK3CB,0%
same,%Inh,PIK3CD,2%
same,%Inh,PIK3CG,8%
same,%Inh,PIK4CB,0%
same,%Inh,PIKFYVE,3%
same,%Inh,PIM1,4%
same,%Inh,PIM2,9%
same,%Inh,PIM3,4%
COC(=O)Nc1nc2cc(Oc3ccc(NC(=O)Nc4cccc(SC)c4)cc3)ccc2[nH]1.Cl [GW697999],%Inh,PIK3C2G,85%
same,%Inh,PIK3CA,0%
same,%Inh,PIK3CB,0%
same,%Inh,PIK3CD,0%
same,%Inh,PIK3CG,0%
same,%Inh,PIK4CB,0%
same,%Inh,PIKFYVE,0%
same,%Inh,PIM1,12%
same,%Inh,PIM2,0%
same,%Inh,PIM3,0%
COc1cccc2c(-c3ccncc3)c(-c3ccc(F)cc3)nn12 [GW468513],%Inh,PIK3C2G,0%
same,%Inh,PIK3CA,0%
same,%Inh,PIK3CB,0%
same,%Inh,PIK3CD,11%
same,%Inh,PIK3CG,0%
same,%Inh,PIK4CB,0%
same,%Inh,PIKFYVE,0%
same,%Inh,PIM1,9%
same,%Inh,PIM2,0%
same,%Inh,PIM3,0%
CN(c1ccc2c(c1)nc(NCc1ccccc1)n2C)c1ccnc(Nc2ccc(CS(C)(=O)=O)cc2)n1.Cl [GW811603],%Inh,PIK3C2G,0%
same,%Inh,PIK3CA,0%
same,%Inh,PIK3CB,41%
same,%Inh,PIK3CD,0%
same,%Inh,PIK3CG,29%
same,%Inh,PIK4CB,26%
same,%Inh,PIKFYVE,50%
same,%Inh,PIM1,0%
same,%Inh,PIM2,0%
same,%Inh,PIM3,0%
